Results on 14 molecules are retold here after PubChem BioAssay (NCATS).

SMILES strings stand for the structures. Inconclusive results are not listed. Values without a mark were called inactive. Activity calls are given as the source filed them. The call rests on the fitted dose curve; in most records, active means well fitted curve in the direction sought with a large enough effect; inconclusive means small, poorly fitted or top-dose-only effect, or another doubt; inactive means no such curve, though single readings can be large; an effect the other way counts as inactive or inconclusive.

The test system of one assay is HEK293. In words: Cytotoxic Profiling of Annotated Libraries Using Quantitative High-Throughput Screening (AID 1296008). Further: nearly all actives have a fitted effect of over 60% in size. Further: potency means the concentration at half of the fitted maximal effect. On max response: on the % scale 0 is the no-effect control and ±100 the full control effect. The following applies: Five cell lines viability, CellTiter-Glo ATP luminescence, 48-72 h; max response: hits give low values. The method in brief: (§1)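 Cells exposed to compounds for 48 or 72 hr at 37 degrees Celsius. Viability read as ATP-coupled luminescence with CellTiter-Glo after 10 min at room temperature.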
In general terms: Cellular ATP, detected with luciferase, serves as a proxy for viable cell number.

Assay [1] concerns HaCat. The description is as above. The following applies: Five cell lines viability, CellTiter-Glo ATP luminescence, 48-72 h; max response: hits give low values. The gist of the method:
as §1

A further assay concerns C33A. In words: Primary qHTS to identify gynecologic anti-cancer compounds using libraries of approved drugs and bioactive compounds (AID 1345084). Further: nearly all actives have a fitted effect of over 55% in size. Further: potency means the concentration at half of the fitted maximal effect. The conditions noted are these: Gynecologic cancer cell panel viability, ATPlite luminescence, 48 h; series mostly up to 57.5 µM. The method in brief: (§2)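 Cells, 1,000 per well, plated 16 h, then exposed 48 h at 37 C to compounds. Viability by ATPlite luminescence after 15 min at room temperature.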
(Quantitative high-throughput screening tests each substance at several concentrations.)

In a further assay the test system is CASKI. The assay is described as above. The following applies: Gynecologic cancer cell panel viability, ATPlite luminescence, 48 h; series mostly up to 57.5 µM. The method in brief: as §2
For a further assay, the system named is Es-2. The assay is described as above. The conditions noted are these: Gynecologic cancer cell panel viability, ATPlite luminescence, 48 h; series mostly up to 57.5 µM. The gist of the method: as §2
For another assay, the system named is HeLa. The description is as above. The conditions noted are these: Gynecologic cancer cell panel viability, ATPlite luminescence, 48 h; series mostly up to 57.5 µM. The method in brief:
as §2

Another assay deals with Hek293T. The assay is described as above. The following applies: Gynecologic cancer cell panel viability, ATPlite luminescence, 48 h, control line for the selectivity index; series mostly up to 57.5 µM. The method in brief:
as §2

The subject of the next assay is JEG-3. Described as above. The following applies: Gynecologic cancer cell panel viability, ATPlite luminescence, 48 h; series mostly up to 57.5 µM. The gist of the method: as §2
The next assay relates to CAOV3. Described as above. The conditions noted are these: Gynecologic cancer cell panel viability, ATPlite luminescence, 48 h; series mostly up to 57.5 µM. The method in brief: as §2
In assay [2] the test system is HACAT. In words: qHTS assay to identify novel small-molecules to repurpose for Merkel cell carcinoma treatment (AID 1296009). Further: nearly all actives have a fitted effect of over 60% in size. The following applies: MCC and control cell lines, CellTiter-Glo viability, 72 h; at 44.8 µM (top of the series) unless noted. The method in brief: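 Cells were incubated with compound for 72 hr at 37 degree celsius before CellTiter-Glo addition. Luminescence was normalized with no-cell wells as full cytotoxicity and DMSO as baseline.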

The test system of the next assay is OV90. Nature of the assay: Primary qHTS to identify gynecologic anti-cancer compounds using libraries of approved drugs and bioactive compounds (AID 1345084). Further: nearly all actives have a fitted effect of over 55% in size. Further: potency means the concentration at half of the fitted maximal effect. The conditions noted are these: Gynecologic cancer cell panel viability, ATPlite luminescence, 48 h; series mostly up to 57.5 µM. The gist of the method:
as §2

The test system of the next assay is PA-1. The assay is described as above. The conditions noted are these: Gynecologic cancer cell panel viability, ATPlite luminescence, 48 h; series mostly up to 57.5 µM. The method in brief: as §2
In the next assay the test system is NIH3T3. In words: Cytotoxic Profiling of Annotated Libraries Using Quantitative High-Throughput Screening (AID 1296008). Further: nearly all actives have a fitted effect of over 60% in size. Further: potency means the concentration at half of the fitted maximal effect. On max response: on the % scale 0 is the no-effect control and ±100 the full control effect. The following applies: Five cell lines viability, CellTiter-Glo ATP luminescence, 48-72 h; max response: hits give low values. The gist of the method:
as §1

For `NC(=O)c1cnc(N[C@@H]2CCCC[C@H]2N)nc1Nc1cccc(-n2nccn2)c1`, the Potency in the assay with HEK293 was 20.6 µM (active); with HaCat [1], 18.4 µM (active). Moreover, the Potency result in the assay with C33A, with CASKI, in the assay with Es-2, with HeLa, in the assay with Hek293T and in the assay with JEG-3 was “inactive” throughout.
On to `CCC(=C(c1ccc(OCCN2CCCC2)cc1)c1ccc(OCCN2CCCC2)cc1)c1ccccc1`, for which the Potency in the assay on HEK293 was 8.2 µM (active). The max response in the assay on HaCat [1] was -11%. For the same molecule, the Potency entry in the assay on C33A, in the assay with CAOV3, with CASKI, in the assay with Es-2, with HeLa and in the assay with Hek293T was “inactive” each time. The Potency entry in the assay with JEG-3 was “inactive”.
For `CC(C)CCNC(=O)c1ccc2c(c1)nc(Nc1n[nH]c3ccc(-c4ccccc4OC(F)(F)F)cc13)n2C1CCC(O)CC1` (stereo not given), the Potency in the assay on HEK293 was 9.2 µM (active). The call in the assay with HaCat [1] and with HACAT [2] was inactive. In addition, the Potency entry in the assay with CAOV3, with CASKI, with Es-2, in the assay with HeLa, with Hek293T and in the assay on JEG-3 was “inactive” each time. For the same molecule, the Potency entry with OV90 and in the assay on PA-1 was “inactive” throughout.
Consider `COc1ccc2nc(-c3cc(OC)c(OC)c(OC)c3)cc(C(=O)NCC(=O)Nc3ccc(C(C)=O)cc3)c2c1`, for which the Potency with HEK293 is 7.31 µM (active). Also, in the assay with HaCat [1], the max response was -18%. In addition, the Potency result in the assay on C33A, with CAOV3, in the assay on CASKI, with Es-2, with HeLa and in the assay with Hek293T was “inactive” throughout. Further, the Potency result in the assay with OV90 is “inactive”.
Take `COc1ccc(C#Cc2ccc(C(=O)N3CCC[C@@H](O)C3)c(F)c2)cc1`: the Potency with HEK293 is 13 µM (active); in the assay with Es-2, 12.6 µM (active); with Hek293T it was 14.1 µM (active). The max response in the assay with HaCat [1] is -33.7%. Moreover, the Potency entry with JEG-3 was “inactive”.
As to `O=S(=O)(NCc1cccc2ccccc12)c1cc(Cl)c(Oc2cccc(N3CCNCC3)c2)s1`, the Potency in the assay on HEK293 is 10.3 µM (active); in the assay with NIH3T3 it was 14.6 µM (active). Besides, the Potency entry in the assay on C33A, in the assay on CASKI, with HeLa, with JEG-3 and in the assay with OV90 was “inactive” throughout.
As to `Oc1ccc(-c2cnc3ccc(NCc4ccco4)nn23)cc1`, the results for the Potency with HEK293, in the assay on HaCat [1] and in the assay on PA-1 were 20.6 µM (active), 7.31 µM (active) and 28.2 µM (active), respectively. Moreover, the Potency entry with JEG-3 and in the assay on OV90 was “inactive” each time.
For `Cc1ccc(O)cc1Nc1ccnc(Nc2cccc(C(N)=O)c2)n1`, the Potency is 14.6 µM (active) in the assay on HEK293 and 2.31 µM (active) in the assay with NIH3T3. In addition, the Potency entry in the assay on C33A, in the assay on CAOV3 and in the assay with JEG-3 was “inactive” each time.
For the molecule `Cc1nc(NC(=O)N2CCC[C@H]2C(N)=O)sc1-c1ccnc(C(C)(C)C(F)(F)F)c1`, the values for the Potency in the assay on HEK293 and in the assay with HaCat [1] were 16.4 µM (active) and 3.66 µM (active), respectively. Also, the Potency result with C33A, in the assay on Es-2, with HeLa, in the assay on Hek293T, in the assay with JEG-3 and in the assay with PA-1 was “inactive” each time.
`Cn1cc(-c2cnn3c(N)c(Br)c([C@@H]4CCCNC4)nc23)cn1`: the Potency was 1.16 µM (active) in the assay with HEK293 and 2.06 µM (active) in the assay on NIH3T3. The Potency entry in the assay on C33A, in the assay with CAOV3, with CASKI and with OV90 was “inactive” throughout.
Regarding `C[C@H](CN(C)C)Oc1nc(Nc2cc3cccc(Cl)c3cn2)cnc1C#N`, the values for the Potency with HEK293 and in the assay on NIH3T3 were 1.3 µM (active) and 2.06 µM (active), respectively. Further, the Potency result in the assay with C33A, in the assay on CAOV3, in the assay with CASKI, in the assay on HeLa, in the assay on JEG-3 and in the assay with OV90 was “inactive” each time. In the assay with PA-1, the Potency result was “inactive”.
For the molecule `N#Cc1cc(CN2CCC(Nc3ncnc4sc(Cl)cc34)CC2)ccc1F`, the Potency with HEK293 was 14.6 µM (active). Further, the Potency result with C33A, in the assay with CAOV3, with CASKI, in the assay on HeLa and with JEG-3 was “inactive” each time.
With `N#Cc1cnc2c(Cl)cc(NCc3cn(CCN4CCCCCC4)nn3)cc2c1Nc1ccc(F)c(Cl)c1`, in the assay on HEK293, the Potency was 18.4 µM (active). For the same molecule, the Potency entry with C33A, in the assay with CAOV3, in the assay on CASKI, in the assay on Es-2, with HeLa and in the assay with Hek293T was “inactive” throughout. In addition, the Potency result in the assay with JEG-3 is “inactive”.
As to `C=C1C(=O)OC2/C=C(\C)CC3C=C(CC/C=C(\C)CCC12)C(=O)O3` (stereo not given), the Potency in the assay on HEK293 is 11.4 µM (active). Further, the Potency result in the assay with C33A, with CAOV3, in the assay on CASKI, in the assay with Es-2, with HeLa and in the assay on Hek293T was “inactive” each time. Besides, the Potency entry with JEG-3 and in the assay with PA-1 was “inactive” in each case.
